Measured values as given in the supplement of paper PMC11001985.

Compound: C#CCNC(=O)CCSSCCC(=O)NCCc1ccc(C=O)c(C=O)c1
Test: lysine labeling ratio R10:1 (500 µM / 50 µM probe), SILAC-ABPP in living cells; higher = lower intrinsic lysine reactivity toward the probe, active = 2 or less
Details: HeLa; probe concentrations 500 vs 50 µM
Summary of the method: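 Forward and reverse SILAC label swaps were used with living light and heavy HeLa cells in PBS at room temperature, which were given an alkyne-tagged, disulfide-linked lysine probe at 50 µM or 500 µM. R is the per-lysine filtered median high-probe/low-probe MS1 peptide ratio, with the median then taken across both swap directions. Values are limited to 20.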

Sequence of UniProt Q15149 (Q15149 whole entry): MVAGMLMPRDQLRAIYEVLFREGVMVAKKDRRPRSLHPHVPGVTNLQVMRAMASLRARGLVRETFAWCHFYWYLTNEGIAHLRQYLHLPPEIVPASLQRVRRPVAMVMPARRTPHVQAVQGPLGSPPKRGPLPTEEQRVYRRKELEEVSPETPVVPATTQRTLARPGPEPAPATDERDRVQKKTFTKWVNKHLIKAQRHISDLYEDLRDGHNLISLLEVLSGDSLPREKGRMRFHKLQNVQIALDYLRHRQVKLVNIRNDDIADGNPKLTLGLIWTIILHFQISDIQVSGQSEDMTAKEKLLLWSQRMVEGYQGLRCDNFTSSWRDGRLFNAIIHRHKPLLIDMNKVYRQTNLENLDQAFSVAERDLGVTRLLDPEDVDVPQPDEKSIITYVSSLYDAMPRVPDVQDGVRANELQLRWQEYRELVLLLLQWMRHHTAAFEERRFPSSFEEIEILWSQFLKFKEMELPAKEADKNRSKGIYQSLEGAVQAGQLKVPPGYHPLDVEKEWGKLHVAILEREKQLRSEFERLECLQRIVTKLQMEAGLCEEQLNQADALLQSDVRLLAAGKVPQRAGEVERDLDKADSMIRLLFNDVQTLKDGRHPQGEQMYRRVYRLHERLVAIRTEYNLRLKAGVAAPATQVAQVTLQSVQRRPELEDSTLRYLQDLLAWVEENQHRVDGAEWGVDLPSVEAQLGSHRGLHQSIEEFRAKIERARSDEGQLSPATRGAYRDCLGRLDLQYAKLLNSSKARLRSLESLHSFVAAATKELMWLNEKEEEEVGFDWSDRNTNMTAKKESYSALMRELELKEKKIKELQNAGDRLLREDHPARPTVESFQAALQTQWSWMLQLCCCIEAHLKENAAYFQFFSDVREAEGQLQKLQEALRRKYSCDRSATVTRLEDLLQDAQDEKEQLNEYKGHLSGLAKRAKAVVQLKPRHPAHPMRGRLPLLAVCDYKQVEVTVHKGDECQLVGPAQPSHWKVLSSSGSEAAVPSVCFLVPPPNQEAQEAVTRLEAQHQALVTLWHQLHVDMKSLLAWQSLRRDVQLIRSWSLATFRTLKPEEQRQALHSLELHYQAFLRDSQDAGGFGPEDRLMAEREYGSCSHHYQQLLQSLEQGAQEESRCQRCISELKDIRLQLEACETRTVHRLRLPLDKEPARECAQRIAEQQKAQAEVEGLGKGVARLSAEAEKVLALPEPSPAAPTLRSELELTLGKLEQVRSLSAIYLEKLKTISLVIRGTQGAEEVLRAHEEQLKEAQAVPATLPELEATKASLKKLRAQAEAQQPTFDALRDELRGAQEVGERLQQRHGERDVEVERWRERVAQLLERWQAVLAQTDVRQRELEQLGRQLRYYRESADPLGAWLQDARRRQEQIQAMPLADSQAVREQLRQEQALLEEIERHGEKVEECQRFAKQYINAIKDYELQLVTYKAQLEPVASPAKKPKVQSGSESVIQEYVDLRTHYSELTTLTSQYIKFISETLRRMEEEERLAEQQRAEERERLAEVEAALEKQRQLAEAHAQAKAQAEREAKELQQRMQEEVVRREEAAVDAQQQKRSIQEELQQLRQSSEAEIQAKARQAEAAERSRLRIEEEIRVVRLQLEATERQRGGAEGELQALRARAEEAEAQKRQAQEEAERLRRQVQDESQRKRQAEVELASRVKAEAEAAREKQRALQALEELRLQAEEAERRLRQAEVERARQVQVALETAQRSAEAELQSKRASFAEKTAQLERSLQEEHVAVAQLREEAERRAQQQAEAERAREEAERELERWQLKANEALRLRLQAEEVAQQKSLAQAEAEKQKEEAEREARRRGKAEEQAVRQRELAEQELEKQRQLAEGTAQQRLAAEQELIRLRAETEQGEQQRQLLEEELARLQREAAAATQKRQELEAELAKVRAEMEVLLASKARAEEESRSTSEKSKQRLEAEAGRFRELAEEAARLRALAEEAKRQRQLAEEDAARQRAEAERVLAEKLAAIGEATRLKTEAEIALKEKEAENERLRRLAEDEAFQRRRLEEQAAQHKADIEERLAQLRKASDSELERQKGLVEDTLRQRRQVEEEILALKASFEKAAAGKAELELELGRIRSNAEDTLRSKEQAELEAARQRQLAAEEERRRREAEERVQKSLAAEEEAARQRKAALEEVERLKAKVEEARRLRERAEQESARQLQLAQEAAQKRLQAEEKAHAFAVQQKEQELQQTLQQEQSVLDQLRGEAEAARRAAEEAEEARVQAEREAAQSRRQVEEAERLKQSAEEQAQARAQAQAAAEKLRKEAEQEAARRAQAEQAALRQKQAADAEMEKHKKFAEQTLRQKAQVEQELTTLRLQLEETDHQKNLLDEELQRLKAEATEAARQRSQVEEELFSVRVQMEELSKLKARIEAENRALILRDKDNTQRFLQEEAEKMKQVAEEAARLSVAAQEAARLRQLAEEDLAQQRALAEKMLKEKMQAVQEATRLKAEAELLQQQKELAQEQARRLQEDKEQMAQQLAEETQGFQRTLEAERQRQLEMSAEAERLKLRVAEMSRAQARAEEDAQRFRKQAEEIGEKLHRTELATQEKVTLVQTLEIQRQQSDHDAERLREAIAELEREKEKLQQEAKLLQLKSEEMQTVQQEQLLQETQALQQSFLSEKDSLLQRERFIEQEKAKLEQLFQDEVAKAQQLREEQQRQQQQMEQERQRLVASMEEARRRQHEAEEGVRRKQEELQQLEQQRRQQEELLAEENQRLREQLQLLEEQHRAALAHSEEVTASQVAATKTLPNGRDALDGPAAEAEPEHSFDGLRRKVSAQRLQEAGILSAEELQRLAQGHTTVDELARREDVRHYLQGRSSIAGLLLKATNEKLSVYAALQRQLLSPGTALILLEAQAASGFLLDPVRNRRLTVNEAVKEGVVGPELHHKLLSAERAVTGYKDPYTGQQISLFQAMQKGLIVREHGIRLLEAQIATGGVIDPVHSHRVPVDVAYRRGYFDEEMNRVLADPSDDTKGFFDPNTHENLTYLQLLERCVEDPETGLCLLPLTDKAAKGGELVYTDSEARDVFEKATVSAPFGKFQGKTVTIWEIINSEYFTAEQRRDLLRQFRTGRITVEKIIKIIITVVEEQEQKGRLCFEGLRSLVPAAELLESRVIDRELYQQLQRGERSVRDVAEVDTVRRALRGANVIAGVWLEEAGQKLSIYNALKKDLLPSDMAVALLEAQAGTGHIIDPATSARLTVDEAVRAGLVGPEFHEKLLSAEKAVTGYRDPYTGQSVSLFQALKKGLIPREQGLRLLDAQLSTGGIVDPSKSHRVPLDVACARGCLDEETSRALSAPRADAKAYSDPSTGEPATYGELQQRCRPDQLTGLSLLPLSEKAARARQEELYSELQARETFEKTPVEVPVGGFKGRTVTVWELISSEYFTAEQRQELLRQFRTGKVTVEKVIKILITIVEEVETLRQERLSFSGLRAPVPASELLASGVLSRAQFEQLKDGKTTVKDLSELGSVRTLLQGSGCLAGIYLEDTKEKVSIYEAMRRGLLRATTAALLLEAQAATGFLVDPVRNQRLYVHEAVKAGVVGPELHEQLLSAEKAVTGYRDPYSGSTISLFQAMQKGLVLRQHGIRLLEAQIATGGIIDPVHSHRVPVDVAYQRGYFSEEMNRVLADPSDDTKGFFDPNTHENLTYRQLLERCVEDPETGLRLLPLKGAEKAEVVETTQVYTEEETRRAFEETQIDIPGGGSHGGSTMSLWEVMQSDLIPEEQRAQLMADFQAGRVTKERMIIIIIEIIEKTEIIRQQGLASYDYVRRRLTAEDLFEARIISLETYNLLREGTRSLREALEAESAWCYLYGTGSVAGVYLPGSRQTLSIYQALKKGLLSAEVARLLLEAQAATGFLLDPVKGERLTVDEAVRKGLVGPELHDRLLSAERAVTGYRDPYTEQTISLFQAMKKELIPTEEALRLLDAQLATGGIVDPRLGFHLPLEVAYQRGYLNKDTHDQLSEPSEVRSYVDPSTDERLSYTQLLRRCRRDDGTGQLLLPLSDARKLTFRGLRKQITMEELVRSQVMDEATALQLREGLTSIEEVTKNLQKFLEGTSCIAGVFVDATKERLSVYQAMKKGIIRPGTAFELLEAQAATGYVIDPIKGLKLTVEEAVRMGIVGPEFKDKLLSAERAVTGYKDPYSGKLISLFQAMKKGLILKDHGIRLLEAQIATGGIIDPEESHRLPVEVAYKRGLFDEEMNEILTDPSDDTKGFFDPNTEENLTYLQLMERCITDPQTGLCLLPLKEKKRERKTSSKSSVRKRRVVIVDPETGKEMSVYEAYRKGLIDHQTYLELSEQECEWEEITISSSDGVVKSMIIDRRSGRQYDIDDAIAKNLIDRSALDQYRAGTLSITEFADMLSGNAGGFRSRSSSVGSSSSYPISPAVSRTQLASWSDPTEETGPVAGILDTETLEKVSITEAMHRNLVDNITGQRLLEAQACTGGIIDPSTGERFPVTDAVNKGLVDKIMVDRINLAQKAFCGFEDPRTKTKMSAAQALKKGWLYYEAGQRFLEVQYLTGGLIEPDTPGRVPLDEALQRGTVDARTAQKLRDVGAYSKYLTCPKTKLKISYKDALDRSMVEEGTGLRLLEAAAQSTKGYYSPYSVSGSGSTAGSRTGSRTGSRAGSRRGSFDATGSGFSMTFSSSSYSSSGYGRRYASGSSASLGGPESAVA
Sequence of UniProt Q12891 (Q12891 whole entry): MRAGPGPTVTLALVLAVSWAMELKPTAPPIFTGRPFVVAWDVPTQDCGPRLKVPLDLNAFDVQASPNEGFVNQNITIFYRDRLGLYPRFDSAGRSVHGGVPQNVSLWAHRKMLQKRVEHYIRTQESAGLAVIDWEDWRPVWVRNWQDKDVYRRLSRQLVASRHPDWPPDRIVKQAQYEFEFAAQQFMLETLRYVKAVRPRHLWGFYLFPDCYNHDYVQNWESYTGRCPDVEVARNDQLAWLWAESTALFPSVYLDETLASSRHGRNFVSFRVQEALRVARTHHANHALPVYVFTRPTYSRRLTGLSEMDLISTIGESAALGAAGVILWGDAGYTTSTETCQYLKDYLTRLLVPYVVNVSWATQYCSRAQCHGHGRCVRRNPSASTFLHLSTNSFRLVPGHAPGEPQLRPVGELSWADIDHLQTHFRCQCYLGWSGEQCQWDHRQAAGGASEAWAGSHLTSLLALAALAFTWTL

Target | lysine labeling ratio R10:1
PCBP2 (lysine site: K309) (UniProt Q15366) | 3.28 (inactive)
XRCC5 (lysine site: K36) (UniProt P13010) | 2.42 (inactive)
UniProt P05787 (lysine site: K130) | 9.55 (inactive)
GBE1 (lysine site: K554) (UniProt Q04446) | 0.937 (active)
DDX5 (lysine site: K207) (UniProt P17844) | 4.37 (inactive)
CAPZB (lysine site: K95) (UniProt P47756) | 3.24 (inactive)
PLS3 (lysine site: K52) (UniProt P13797) | 2.05 (inactive)
UniProt Q6NZI2 (lysine site: K122) | 5.32 (inactive)
SEMA4D (lysine site: K104) (UniProt Q92854) | 0.575 (active)
SPTBN1 (lysine site: K2177) (UniProt Q01082) | 14.1 (inactive)
UniProt P83731 (lysine site: K97) | 1.9 (active)
UniProt Q15149 (lysine site: K3237) | 1.17 (active)
FZD6 (lysine site: K149) (UniProt O60353) | 0.883 (active)
NENF (lysine site: K136) (UniProt Q9UMX5) | 0.955 (active)
RPL4 (lysine site: K239) (UniProt P36578) | 2.48 (inactive)
CCT4 (lysine site: K42) (UniProt P50991) | 4.65 (inactive)
UniProt Q9H336 (lysine site: K468) | 1.33 (active)
TMED9 (lysine site: K95) (UniProt Q9BVK6) | 4.55 (inactive)
PDCD6IP (lysine site: K285) (UniProt Q8WUM4) | 15.7 (inactive)
UniProt Q9UHN6 (lysine site: K767) | 3.26 (inactive)

Target | lysine labeling ratio R10:1
UniProt Q15149 (lysine site: K1520) | 3.8 (inactive)
PDIA4 (lysine site: K145) (UniProt P13667) | 0.551 (active)
LMAN1 (lysine site: K407) (UniProt P49257) | 3.11 (inactive)
FN1 (lysine site: K2027) (UniProt P02751) | 13 (inactive)
UniProt P61026 (lysine site: K136) | 1.9 (active)
UniProt Q12891 (lysine site: K148) | 1.46 (active)
CD109 (lysine site: K567) (UniProt Q6YHK3) | 3.37 (inactive)
NCL (lysine site: K467) (UniProt P19338) | 0.565 (active)
SDC2 (lysine site: K141) (UniProt P34741) | 1.35 (active)
THRAP3 (lysine site: K346) (UniProt Q9Y2W1) | 2.43 (inactive)
ITGAV (lysine site: K400) (UniProt P06756) | 0.958 (active)
NUCB1 (lysine site: K183) (UniProt Q02818) | 3.16 (inactive)
CSE1L (lysine site: K158) (UniProt P55060) | 3.34 (inactive)
IMPDH2 (lysine site: K511) (UniProt P12268) | 3.35 (inactive)
UniProt Q8WXI7 (lysine site: K12309) | 6.26 (inactive)
TAGLN2 (lysine site: K40) (UniProt P37802) | 2.67 (inactive)
CPM (lysine site: K338) (UniProt P14384) | 4.51 (inactive)
ITGA4 (lysine site: K526) (UniProt P13612) | 1.76 (active)
ITGB1 (lysine site: K134) (UniProt P05556) | 1.83 (active)
ACIN1 (lysine site: K81) (UniProt Q9UKV3) | 3.67 (inactive)
